# Results taken from PubChem BioAssay (Tox21).
# Several values for one entry are separate records, joined by “and”; a condition that tells them apart may be missing. Equal entries are not always repeated. Records with an inconclusive call do not appear. A call without a number means that no potency is given here. Some structures have more than one record in an assay (separate samples or runs), and their calls can disagree. Activity calls are given as the source filed them. Calls follow the shape of the dose curve; as a rule, active = well fitted curve in the direction sought with a large enough effect in the repeat runs; inconclusive = weak or mixed curves; inactive = no such curve, though single readings can be large; an effect the other way counts as inactive or inconclusive.
# Columns and labels:
# [1] = A CellTox Green Cytotoxicity Assay to monitor cytotoxicity in HepG2 cells - 0 hour (AID 1224882); also: nearly all actives have a fitted effect of over 35% in size
# In short: (§1)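 Real-time, homogeneous cytotoxicity readout: dead-cell DNA staining by CellTox Green in HepG2 monolayers, fluorescence measured at timed intervals up to 40 h of continuous compound exposure.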
# [2] = A CellTox Green Cytotoxicity Assay to monitor cytotoxicity in HepG2 cells - 32 hour (AID 1224883); also: nearly all actives have a fitted effect of over 50% in size; also: potency is read from the fitted curve at half-maximal effect
# In short: as §1
# [3] = A CellTox Green Cytotoxicity Assay to monitor cytotoxicity in HEK293 cells - 8 hour (AID 1224884); also: nearly all actives have a fitted effect of over 35% in size; also: potency is read from the fitted curve at half-maximal effect
# In short: (§2)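 Cytotoxicity was tracked continuously in HEK293 cells by a DNA-binding dye excluded from viable cells. Compounds were transferred in DMSO 5 h after seeding; fluorescence was recorded at intervals up to 40 h.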
# [4] = qHTS RealTime-Glo MT Cell Viability Assay in HepG2 cells - 16 hour (AID 1224885); also: nearly all actives have a fitted effect of over 50% in size; also: potency is read from the fitted curve at half-maximal effect
# In short: (§3)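 Real-time, nonlytic viability: 600 HepG2 cells/well mixed with NanoLuc enzyme plus prosubstrate; 5 h settle, compound (DMSO) added by pintool; luminescence monitored over 40 h at 37 C.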
# [5] = qHTS RealTime-Glo MT Cell Viability Assay in HEK293 cells - 24 hour (AID 1224886); also: nearly all actives have a fitted effect of over 50% in size; also: potency is read from the fitted curve at half-maximal effect
# In short: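 Cells + reagent dispensed (600 cells/well, HEK293) → 5 h at 37 C/5% CO2 → 23 nL compound in DMSO pinned → 40 h at 37 C → luminescence read at 0, 8, 16, 24, 32, 40 h.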
# [6] = A CellTox Green Cytotoxicity Assay to monitor cytotoxicity in HEK293 cells - 16 hour (AID 1224888); also: nearly all actives have a fitted effect of over 35% in size; also: potency is read from the fitted curve at half-maximal effect
# In short: as §2
# [7] = qHTS RealTime-Glo MT Cell Viability Assay in HepG2 cells - 0 hour (AID 1224889); also: nearly all actives have a fitted effect of over 50% in size; also: potency is read from the fitted curve at half-maximal effect
# In short: as §3
# [8] = qHTS assay to identify small molecule antagonists of the estrogen receptor alpha (ER-alpha) signaling pathway using the BG1 cell line in the presence of 0.1 nM 17-beta-estradiol - cell viability counter screen (AID 1259241); also: nearly all actives have a fitted effect of over 40% in size; also: potency is read from the fitted curve at half-maximal effect
# In short: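 Measures cytotoxicity alongside the ER-alpha antagonist readout: VM7Luc4E2 cells, charcoal-stripped serum, 0.1 nM 17beta-estradiol final, 22 hr compound incubation at 37C, CellTiter-Fluor fluorescence.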
# [9] = qHTS RealTime-Glo MT Cell Viability Assay in HEK293 cells - 8 hour (AID 1224887); also: nearly all actives have a fitted effect of over 50% in size; also: potency is read from the fitted curve at half-maximal effect
# In short: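 Nonlytic bioluminescent viability monitoring. HEK293 at 600 cells/well with reagent; 5 h settle; compound transfer by pintool; plates held at 37 C and read at set time points.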
# [10] = A CellTox Green Cytotoxicity Assay to monitor cytotoxicity in HepG2 cells - 8 hour (AID 1224890); also: nearly all actives have a fitted effect of over 45% in size
# In short: as §1
SMILES,Potency [1],Potency [2],Potency [3],Potency [4],Potency [5],Potency [6],Potency [7],Potency [8],Potency [9],Potency [10]
CN(C)CCCN1c2ccccc2Sc2ccc(Cl)cc21,inactive,24.5 µM (active) and 23.9 µM (active),54.9 µM (active) and inactive,49 µM (active) and 23.9 µM (active),24.5 µM (active) and 23.9 µM (active),54.9 µM (active) and 26.8 µM (active),–,–,–,–
Cc1ccc(/C(=C\CN2CCCC2)c2ccccn2)cc1,inactive,inactive,inactive,inactive,inactive,inactive,inactive,inactive,–,–
O=C(O)CCCC(=O)O,inactive,inactive,inactive,inactive,inactive,inactive,inactive,inactive,inactive,–
CCCCCCCCCCCCCO,inactive,inactive,inactive,inactive,inactive,inactive,inactive,inactive,–,inactive
CCc1cccc2c3c([nH]c12)C(CC)(CC(=O)O)OCC3 (stereo not given),inactive,inactive,inactive,inactive,inactive,inactive,inactive,inactive,–,inactive
CC1(C)NC(=O)N(c2ccc([N+](=O)[O-])c(C(F)(F)F)c2)C1=O,inactive,inactive,inactive,inactive,24.5 µM (active) and inactive,inactive,inactive,inactive,–,inactive
CC(=O)O[C@]1(C(C)=O)CC[C@H]2[C@@H]3C=C(Cl)C4=CC(=O)CC[C@]4(C)[C@H]3CC[C@@]21C,inactive,inactive,inactive,inactive,21.8 µM (active),inactive,346 nM (active) and 477 nM (active),inactive,–,inactive
CC(C)(C)c1cccc(C(C)(C)C)c1O,inactive,inactive,inactive,inactive,24 µM (active) and inactive,inactive,inactive,inactive,–,inactive
CC/C(=C(/CC)c1ccc(O)cc1)c1ccc(O)cc1,inactive,inactive,inactive,inactive,12.2 µM (active) and 27.5 µM (active),inactive,inactive,inactive,–,inactive
C=C[Si](OCCOC)(OCCOC)OCCOC,inactive,inactive,inactive,inactive,inactive,inactive,inactive,inactive,–,inactive
CC(=O)Oc1ccc(C(c2ccc(OC(C)=O)cc2)c2ccccn2)cc1,inactive,inactive,inactive,inactive,inactive,inactive,inactive,0.75 µM (active),inactive,–
[O-]/[N+](=N\O)c1ccccc1,inactive,inactive,inactive,inactive,inactive,inactive,inactive,inactive,–,–
C=C[C@H]1CN2CC[C@H]1C[C@@H]2[C@@H](O)c1ccnc2ccc(OC)cc12,inactive,inactive,inactive,inactive,48.2 µM (active),inactive,inactive,inactive,42.9 µM (active) and inactive,–
Nc1ccc2c(O)cc(S(=O)(=O)O)cc2c1,inactive,inactive,inactive,inactive,–,inactive,inactive,61.1 µM (active),inactive,–
Cc1ccc(S(=O)(=O)O)cc1C,inactive,inactive,inactive,inactive,inactive,inactive,inactive,inactive,–,–
CC(C)[C@@H]1CC[C@@H](C)CC1=O,inactive,inactive,inactive,inactive,inactive,inactive,inactive,inactive,–,inactive
CCC(=O)O[C@H]1[C@H](O[C@@H]2[C@@H](C)[C@H](O[C@H]3C[C@@](C)(OC)[C@@H](O)[C@H](C)O3)[C@@H](C)C(=O)O[C@H](CC)[C@@](C)(O)[C@H](O)[C@@H](C)C(=O)[C@H](C)C[C@@]2(C)O)O[C@H](C)C[C@@H]1N(C)C,inactive,inactive,inactive,inactive,inactive,inactive,inactive,inactive,–,–
Cc1ccc(C(C)(C)C)c(O)c1,inactive,38.9 µM (active),18.9 µM (active) and inactive,inactive,inactive,–,inactive,inactive,inactive,–
CC1(C)C(C=C(Cl)Cl)C1C(=O)OCc1cccc(Oc2ccccc2)c1 (stereo not given),inactive,inactive,inactive,inactive,inactive,inactive,inactive,inactive,–,–
Clc1ccc(Sc2cc(Cl)c(Cl)cc2Cl)cc1,inactive,inactive,inactive,inactive,inactive,inactive,inactive,inactive,inactive,–
CCC/C=C/C=O,inactive,inactive,inactive,inactive,inactive,inactive,inactive,inactive,inactive,–
CCC(Cc1c(I)cc(I)c(N)c1I)C(=O)O (stereo not given),inactive,inactive,inactive,inactive,inactive,inactive,inactive,inactive,inactive,–
C=CCCCCCCCCCC,inactive,inactive,inactive,inactive,inactive,inactive,inactive,inactive,–,–
NC[C@H](O)c1ccc(O)c(O)c1,inactive,inactive,inactive,inactive,inactive,inactive,inactive,inactive,–,–
c1ccc2cc3ccccc3cc2c1,inactive,inactive,inactive,inactive,inactive,inactive,inactive,inactive,–,inactive
CN(Cc1cnc2nc(N)nc(N)c2n1)c1ccc(C(=O)N[C@@H](CCC(=O)O)C(=O)O)cc1,inactive,inactive,inactive,inactive,–,inactive,inactive,inactive,–,inactive
COC(=O)c1ccc(C)cc1,inactive,inactive,inactive,inactive,inactive,inactive,inactive,inactive,inactive,–

SMILES,Potency [1],Potency [2],Potency [3],Potency [4],Potency [5],Potency [6],Potency [7],Potency [8],Potency [9],Potency [10]
C=CCOC(=O)C(=C)C,inactive,inactive,inactive,inactive,inactive,inactive,inactive,inactive,inactive,–
CC1(C)O[C@@H]2C[C@H]3[C@@H]4C[C@H](F)C5=CC(=O)C=C[C@]5(C)[C@@]4(F)[C@@H](O)C[C@]3(C)[C@]2(C(=O)CO)O1,inactive,inactive,inactive,inactive,inactive,inactive,3.89 µM (active) and 9.52 µM (active),inactive,–,inactive
O=C(CCCN1CCC(O)(c2ccc(Cl)cc2)CC1)c1ccc(F)cc1,inactive,21.9 µM (active),inactive,49 µM (active) and inactive,13.8 µM (active) and 8.49 µM (active),–,inactive,inactive,–,–
FC(F)(F)C(Cl)Br (stereo not given),inactive,inactive,inactive,inactive,inactive,inactive,inactive,inactive,–,inactive
Cc1ccc(N)c([N+](=O)[O-])c1,inactive,inactive,inactive,inactive,inactive,inactive,inactive,inactive,–,–
C=CN1CCCC1=O,inactive,inactive,inactive,–,inactive,inactive,inactive,inactive,inactive,–
CN1CCOCC1,inactive,inactive,inactive,–,inactive,inactive,inactive,inactive,–,–
Cc1ccc([N+](=O)[O-])c(C)c1,inactive,17.4 µM (active) and inactive,inactive,–,38.9 µM (active) and inactive,inactive,inactive,inactive,inactive,–
C[N+](C)(C)CCO,inactive,inactive,inactive,–,inactive,inactive,inactive,inactive,inactive,inactive
Cc1ccc(S(=O)(=O)NCl)cc1,inactive,inactive,inactive,–,inactive,inactive,inactive,inactive,inactive,inactive
COc1ccc(-c2coc3cc(O)cc(O)c3c2=O)cc1,inactive,–,inactive,–,44 µM (active),inactive,inactive,inactive,–,–
CC(C)=CCO,inactive,inactive,inactive,–,inactive,inactive,inactive,inactive,–,–
O=S1(=O)CCCO1,inactive,inactive,inactive,–,inactive,inactive,inactive,inactive,inactive,inactive
O=C1CCc2ccccc2O1,inactive,inactive,inactive,–,inactive,inactive,inactive,inactive,inactive,–
CC(=O)Oc1c(C)c(C)c2c(c1C)CC[C@@](C)(CCC[C@H](C)CCC[C@H](C)CCCC(C)C)O2,inactive,inactive,inactive,–,inactive,inactive,inactive,inactive,inactive,–
c1ccc2c(c1)ccc1cc3c(ccc4ccccc43)cc12,inactive,inactive,inactive,–,inactive,inactive,inactive,inactive,inactive,inactive
NCCOCCO,inactive,inactive,inactive,–,inactive,inactive,inactive,inactive,–,inactive
CC[C@]12CCCN3CCc4c(n(c5ccccc45)[C@@](O)(C(=O)OC)C1)[C@@H]32,inactive,inactive,inactive,–,inactive,inactive,inactive,inactive,inactive,inactive
Nc1ccc(O)c(N)c1,inactive,inactive,inactive,–,inactive,inactive,inactive,–,–,inactive
Oc1ccc(C(c2ccc(O)cc2)C(Cl)(Cl)Cl)cc1,inactive,inactive,inactive,–,–,inactive,inactive,inactive,–,–
C=C1C[C@H]2[C@@H]3C=C(C)C4=CC(=O)CC[C@]4(C)[C@H]3CC[C@]2(C)[C@@]1(OC(C)=O)C(C)=O,inactive,inactive,inactive,–,–,inactive,1.41 µM (active) and 6.01 µM (active),inactive,inactive,inactive
CC/C=C\C/C=C\C/C=C\CCCCCCCC(=O)O,inactive,inactive,inactive,–,inactive,inactive,inactive,inactive,inactive,inactive
C1CN(SSN2CCOCC2)CCO1,inactive,inactive,inactive,–,inactive,inactive,inactive,inactive,inactive,inactive
COC(=O)C(C)Oc1ccc(Oc2ncc(C(F)(F)F)cc2Cl)cc1 (stereo not given),inactive,inactive,inactive,–,–,inactive,inactive,inactive,–,inactive
CC(C)[N+](C)(CCOC(=O)C1c2ccccc2Oc2ccccc21)C(C)C,inactive,inactive,inactive,–,inactive,inactive,inactive,inactive,–,inactive
C=C[C@@]1(C)CC(=O)[C@]2(O)[C@@]3(C)[C@@H](O)CCC(C)(C)[C@@H]3[C@H](O)[C@H](OC(C)=O)[C@@]2(C)O1,inactive,inactive,inactive,–,inactive,inactive,inactive,inactive,inactive,inactive
